Binding signal data for one sequence are collected here from article PMC7862700, “An all-to-all approach to the identification of sequence-specific readers for epigenetic DNA modifications on cytosine”.

Experiment in all cases: DAPPL (digital affinity profiling via proximity ligation, sequencing); 10 mM Tris-HCl pH 7.5, 50 mM NaCl, 1 mM DTT, 4% glycerol, room temperature, 30 min; GST-TFs on glutathione beads, 16-mer random dsDNA library, 0.1% formaldehyde crosslink after washing; high values mean tight binding
Common to all, as to settings: protein: recombinant; tags: N-terminal GST; dsDNA, one strand shown

One assay addresses T1, FLI1 (Homo sapiens, UniProt Q01543 1-452).
T1 sequence: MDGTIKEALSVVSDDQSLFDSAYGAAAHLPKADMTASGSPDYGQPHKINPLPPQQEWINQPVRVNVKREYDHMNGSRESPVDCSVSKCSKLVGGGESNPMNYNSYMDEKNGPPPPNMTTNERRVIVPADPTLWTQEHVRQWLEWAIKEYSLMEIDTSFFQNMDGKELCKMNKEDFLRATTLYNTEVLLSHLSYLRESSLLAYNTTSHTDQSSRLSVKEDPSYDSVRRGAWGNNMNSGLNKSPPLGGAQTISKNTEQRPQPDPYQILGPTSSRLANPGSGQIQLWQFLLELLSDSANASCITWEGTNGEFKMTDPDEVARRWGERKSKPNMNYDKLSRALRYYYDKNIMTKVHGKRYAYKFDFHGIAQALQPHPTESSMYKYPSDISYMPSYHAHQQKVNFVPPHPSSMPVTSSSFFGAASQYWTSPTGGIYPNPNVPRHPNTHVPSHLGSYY
The gist of the method: (§1)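 Human transcription factors fused to GST were expressed in yeast, captured on glutathione beads, given DNA barcodes and pooled with a GST-only negative control. Pools were incubated with 200 nmole of a 16-mer random double-stranded DNA library in Tris/NaCl/DTT/glycerol buffer at room temperature for 30 min. They were then washed, crosslinked with 0.1% formaldehyde, proximity-ligated (BsaI/T4 ligase, 1 h, 37 °C), PCR-amplified and sequenced on an Illumina NextSeq500. Binding signal is each 6-mer's read frequency for a factor divided by its frequency for the GST control.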

The next assay addresses T2, ELK1 (Homo sapiens, UniProt P19419 1-428).
T2 sequence: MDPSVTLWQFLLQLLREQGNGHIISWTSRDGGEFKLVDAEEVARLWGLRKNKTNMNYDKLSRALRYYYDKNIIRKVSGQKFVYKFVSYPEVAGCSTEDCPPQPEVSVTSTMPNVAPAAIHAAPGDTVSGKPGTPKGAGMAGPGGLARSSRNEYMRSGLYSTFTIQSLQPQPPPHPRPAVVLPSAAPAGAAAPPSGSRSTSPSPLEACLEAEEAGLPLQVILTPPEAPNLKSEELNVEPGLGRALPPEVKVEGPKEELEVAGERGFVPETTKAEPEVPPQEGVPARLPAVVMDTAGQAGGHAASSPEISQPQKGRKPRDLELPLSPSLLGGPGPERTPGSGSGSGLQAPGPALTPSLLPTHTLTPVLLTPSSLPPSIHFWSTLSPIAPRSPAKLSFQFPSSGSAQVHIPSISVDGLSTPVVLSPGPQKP
The gist of the method: as §1

Another assay has as its target T3, GABPA (Homo sapiens, UniProt Q06546 1-454).
T3 sequence: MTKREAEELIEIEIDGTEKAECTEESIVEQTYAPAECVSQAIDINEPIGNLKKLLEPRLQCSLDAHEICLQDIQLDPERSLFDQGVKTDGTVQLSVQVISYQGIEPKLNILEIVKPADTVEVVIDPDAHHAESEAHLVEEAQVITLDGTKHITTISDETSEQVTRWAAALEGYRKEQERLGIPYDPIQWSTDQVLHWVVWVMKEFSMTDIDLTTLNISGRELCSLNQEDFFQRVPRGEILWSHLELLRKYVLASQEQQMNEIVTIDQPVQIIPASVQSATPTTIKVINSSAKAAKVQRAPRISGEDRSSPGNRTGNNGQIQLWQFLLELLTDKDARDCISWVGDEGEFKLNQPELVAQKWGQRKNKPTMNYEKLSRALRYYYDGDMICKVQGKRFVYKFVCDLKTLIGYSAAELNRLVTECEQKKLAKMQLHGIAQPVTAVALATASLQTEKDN
The method in brief: as §1

The target of a further assay is T4, ERG (Homo sapiens, UniProt P11308 1-479).
T4 sequence: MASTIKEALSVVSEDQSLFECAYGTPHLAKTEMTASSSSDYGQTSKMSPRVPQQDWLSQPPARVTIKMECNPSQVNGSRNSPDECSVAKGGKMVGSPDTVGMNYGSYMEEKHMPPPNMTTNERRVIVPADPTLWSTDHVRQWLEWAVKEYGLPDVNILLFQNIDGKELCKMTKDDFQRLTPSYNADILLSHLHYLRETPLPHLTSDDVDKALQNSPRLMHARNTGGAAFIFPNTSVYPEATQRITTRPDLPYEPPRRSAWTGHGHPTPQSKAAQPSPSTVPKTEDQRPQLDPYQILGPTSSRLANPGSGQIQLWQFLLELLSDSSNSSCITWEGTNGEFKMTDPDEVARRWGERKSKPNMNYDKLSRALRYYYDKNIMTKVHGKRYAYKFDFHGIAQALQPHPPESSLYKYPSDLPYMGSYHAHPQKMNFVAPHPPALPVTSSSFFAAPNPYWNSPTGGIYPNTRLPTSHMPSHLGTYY
The gist of the method:
as §1

The next assay has as its target ELF1 (Homo sapiens, UniProt P32519 1-619). The method in brief: as §1
Another assay has as its target T5, EHF (Homo sapiens, UniProt Q9NZC4 1-300).
T5 sequence: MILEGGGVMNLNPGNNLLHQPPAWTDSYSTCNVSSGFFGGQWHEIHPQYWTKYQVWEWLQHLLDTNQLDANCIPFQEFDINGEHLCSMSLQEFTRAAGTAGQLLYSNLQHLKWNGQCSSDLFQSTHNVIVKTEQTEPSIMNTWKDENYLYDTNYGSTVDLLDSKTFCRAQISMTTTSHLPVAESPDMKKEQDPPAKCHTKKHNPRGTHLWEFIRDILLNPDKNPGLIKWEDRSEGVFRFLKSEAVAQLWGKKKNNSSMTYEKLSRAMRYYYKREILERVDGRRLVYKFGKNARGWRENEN
The gist of the method:
as §1

A further assay addresses SPIB (Homo sapiens, UniProt Q01892 1-262). The method in brief: as §1
The target of a further assay is T6, ELK3 (Homo sapiens, UniProt P41970 1-407).
T6 sequence: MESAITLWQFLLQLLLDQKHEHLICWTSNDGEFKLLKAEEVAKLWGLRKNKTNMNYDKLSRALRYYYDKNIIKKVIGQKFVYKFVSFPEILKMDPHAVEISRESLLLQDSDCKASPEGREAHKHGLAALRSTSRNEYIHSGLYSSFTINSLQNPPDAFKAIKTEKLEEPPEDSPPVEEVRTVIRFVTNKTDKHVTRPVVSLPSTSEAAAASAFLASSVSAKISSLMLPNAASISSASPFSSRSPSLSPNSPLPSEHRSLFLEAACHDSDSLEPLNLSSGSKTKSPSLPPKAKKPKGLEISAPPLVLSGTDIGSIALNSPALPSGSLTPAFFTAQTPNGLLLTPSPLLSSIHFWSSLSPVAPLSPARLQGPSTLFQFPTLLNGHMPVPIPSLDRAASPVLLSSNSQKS
The method in brief: as §1

The target of another assay is ELF4 (Homo sapiens, UniProt Q99607 1-663). The method in brief: as §1
Sequence of ELF4 (Q99607 whole entry): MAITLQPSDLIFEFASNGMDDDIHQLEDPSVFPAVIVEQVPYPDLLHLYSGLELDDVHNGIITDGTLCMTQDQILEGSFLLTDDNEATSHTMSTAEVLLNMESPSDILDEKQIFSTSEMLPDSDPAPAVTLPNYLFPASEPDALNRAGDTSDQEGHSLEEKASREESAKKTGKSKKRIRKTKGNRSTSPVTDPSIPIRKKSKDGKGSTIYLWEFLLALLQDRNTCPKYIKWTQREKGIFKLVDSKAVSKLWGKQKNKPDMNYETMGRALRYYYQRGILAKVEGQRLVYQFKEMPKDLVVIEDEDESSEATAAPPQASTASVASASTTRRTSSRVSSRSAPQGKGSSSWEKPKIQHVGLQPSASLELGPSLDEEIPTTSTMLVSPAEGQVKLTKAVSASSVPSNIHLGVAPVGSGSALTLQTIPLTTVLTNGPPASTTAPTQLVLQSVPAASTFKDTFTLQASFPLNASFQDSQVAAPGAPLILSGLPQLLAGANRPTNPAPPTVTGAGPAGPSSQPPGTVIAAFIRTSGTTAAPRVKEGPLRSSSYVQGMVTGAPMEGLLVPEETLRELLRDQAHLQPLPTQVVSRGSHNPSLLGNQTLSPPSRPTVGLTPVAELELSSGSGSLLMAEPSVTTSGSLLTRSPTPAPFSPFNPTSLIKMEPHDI
The target of another assay is T7, ELK4 (Homo sapiens, UniProt P28324-2 1-405).
T7 sequence: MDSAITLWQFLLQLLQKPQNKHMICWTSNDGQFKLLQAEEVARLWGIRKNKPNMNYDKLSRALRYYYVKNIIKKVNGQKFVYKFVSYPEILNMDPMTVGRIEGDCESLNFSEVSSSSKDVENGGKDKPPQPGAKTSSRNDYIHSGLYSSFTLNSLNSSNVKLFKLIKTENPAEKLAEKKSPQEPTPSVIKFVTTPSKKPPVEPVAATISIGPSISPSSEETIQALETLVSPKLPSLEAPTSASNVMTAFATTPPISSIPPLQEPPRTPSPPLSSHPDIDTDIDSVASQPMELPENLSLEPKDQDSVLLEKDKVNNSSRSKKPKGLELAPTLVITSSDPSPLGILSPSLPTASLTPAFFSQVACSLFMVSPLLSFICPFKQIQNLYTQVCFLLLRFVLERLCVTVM
The gist of the method: as §1

A further assay addresses T8, ETV2 (Homo sapiens, UniProt O00321 1-342).
T8 sequence: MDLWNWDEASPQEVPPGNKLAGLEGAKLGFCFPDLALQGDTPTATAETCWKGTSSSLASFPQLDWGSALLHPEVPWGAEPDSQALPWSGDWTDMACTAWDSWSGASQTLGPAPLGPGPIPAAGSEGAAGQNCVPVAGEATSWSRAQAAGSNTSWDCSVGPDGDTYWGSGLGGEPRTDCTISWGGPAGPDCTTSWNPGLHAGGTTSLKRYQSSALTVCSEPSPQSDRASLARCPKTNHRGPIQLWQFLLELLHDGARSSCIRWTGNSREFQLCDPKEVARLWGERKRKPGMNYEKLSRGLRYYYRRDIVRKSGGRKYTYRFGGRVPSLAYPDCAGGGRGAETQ
The method in brief:
as §1

For the next assay, the target named is T9, ELF3 (Homo sapiens, UniProt P78545 1-371).
T9 sequence: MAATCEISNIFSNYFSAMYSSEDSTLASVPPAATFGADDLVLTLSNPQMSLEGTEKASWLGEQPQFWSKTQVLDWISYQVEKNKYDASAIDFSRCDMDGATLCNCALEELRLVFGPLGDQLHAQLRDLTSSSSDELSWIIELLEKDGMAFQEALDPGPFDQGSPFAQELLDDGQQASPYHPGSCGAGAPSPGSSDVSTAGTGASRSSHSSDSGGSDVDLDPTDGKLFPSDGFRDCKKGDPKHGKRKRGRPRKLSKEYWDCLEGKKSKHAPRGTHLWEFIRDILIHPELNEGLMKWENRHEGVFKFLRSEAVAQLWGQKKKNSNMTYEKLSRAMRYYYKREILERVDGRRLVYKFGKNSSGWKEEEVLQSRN
The gist of the method: as §1

The target of the next assay is T10, ERF (Homo sapiens, UniProt P50548 1-548).
T10 sequence: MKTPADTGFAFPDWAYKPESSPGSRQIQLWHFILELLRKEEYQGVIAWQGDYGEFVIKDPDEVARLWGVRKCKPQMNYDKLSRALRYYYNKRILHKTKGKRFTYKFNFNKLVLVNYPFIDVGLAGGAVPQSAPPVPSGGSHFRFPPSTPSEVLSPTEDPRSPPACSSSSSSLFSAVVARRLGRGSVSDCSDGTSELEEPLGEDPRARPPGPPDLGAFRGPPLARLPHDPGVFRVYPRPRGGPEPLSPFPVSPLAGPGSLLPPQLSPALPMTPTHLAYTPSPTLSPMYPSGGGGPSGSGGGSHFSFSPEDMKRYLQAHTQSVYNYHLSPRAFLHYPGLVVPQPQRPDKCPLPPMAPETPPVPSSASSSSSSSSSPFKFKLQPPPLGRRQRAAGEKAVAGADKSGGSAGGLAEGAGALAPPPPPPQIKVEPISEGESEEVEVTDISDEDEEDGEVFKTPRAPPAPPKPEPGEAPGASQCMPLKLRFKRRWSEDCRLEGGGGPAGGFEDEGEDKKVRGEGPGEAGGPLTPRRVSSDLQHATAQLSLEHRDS
The gist of the method:
as §1

The target in the next assay is T11, ETV3L (Homo sapiens, UniProt Q6ZN32 1-361).
T11 sequence: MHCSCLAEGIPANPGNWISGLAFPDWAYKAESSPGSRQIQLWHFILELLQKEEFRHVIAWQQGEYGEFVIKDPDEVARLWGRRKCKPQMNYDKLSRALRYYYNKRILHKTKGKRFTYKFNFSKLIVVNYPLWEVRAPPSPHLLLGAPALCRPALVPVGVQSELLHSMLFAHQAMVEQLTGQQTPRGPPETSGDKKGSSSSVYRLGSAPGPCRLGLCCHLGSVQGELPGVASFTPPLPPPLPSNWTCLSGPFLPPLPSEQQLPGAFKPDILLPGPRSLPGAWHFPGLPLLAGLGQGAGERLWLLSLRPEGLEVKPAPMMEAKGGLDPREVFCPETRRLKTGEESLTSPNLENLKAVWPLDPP
The gist of the method: as §1

A further assay has as its target T12, ETV7 (Homo sapiens, UniProt Q9Y603 1-341).
T12 sequence: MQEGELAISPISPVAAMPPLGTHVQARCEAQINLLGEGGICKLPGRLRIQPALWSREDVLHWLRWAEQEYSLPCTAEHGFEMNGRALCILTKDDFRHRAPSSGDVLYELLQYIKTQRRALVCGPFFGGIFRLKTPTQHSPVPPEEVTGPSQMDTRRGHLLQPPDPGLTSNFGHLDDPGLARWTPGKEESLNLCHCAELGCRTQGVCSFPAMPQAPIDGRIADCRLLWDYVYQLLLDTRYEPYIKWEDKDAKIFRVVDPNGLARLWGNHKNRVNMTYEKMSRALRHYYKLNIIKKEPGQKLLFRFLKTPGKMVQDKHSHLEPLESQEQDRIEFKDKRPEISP
The method in brief: as §1

The next assay concerns the target T13, ETV3 (Homo sapiens, UniProt P41162-2 1-143).
T13 sequence: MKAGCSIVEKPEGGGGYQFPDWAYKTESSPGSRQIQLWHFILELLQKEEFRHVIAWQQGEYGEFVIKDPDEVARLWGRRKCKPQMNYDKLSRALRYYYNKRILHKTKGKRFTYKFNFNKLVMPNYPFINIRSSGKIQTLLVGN
The method in brief:
as §1

For the next assay, the target named is ETV6 (Homo sapiens, UniProt P41212 1-452). The gist of the method: as §1
Sequence of ETV6 (P41212 whole entry): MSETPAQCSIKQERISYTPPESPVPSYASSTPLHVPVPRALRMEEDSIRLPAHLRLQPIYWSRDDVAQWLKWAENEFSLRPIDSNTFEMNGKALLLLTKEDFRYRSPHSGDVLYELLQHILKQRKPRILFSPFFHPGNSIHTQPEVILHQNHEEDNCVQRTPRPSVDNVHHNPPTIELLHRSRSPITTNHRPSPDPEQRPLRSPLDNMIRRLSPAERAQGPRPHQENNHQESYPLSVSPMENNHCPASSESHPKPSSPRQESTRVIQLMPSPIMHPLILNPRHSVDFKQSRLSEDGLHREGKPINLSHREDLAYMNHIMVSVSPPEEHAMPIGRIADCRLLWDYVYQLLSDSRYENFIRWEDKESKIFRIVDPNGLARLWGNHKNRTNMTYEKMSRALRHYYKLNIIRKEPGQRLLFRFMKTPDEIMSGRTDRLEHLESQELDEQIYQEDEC

Sequence of ELF1 (P32519 whole entry): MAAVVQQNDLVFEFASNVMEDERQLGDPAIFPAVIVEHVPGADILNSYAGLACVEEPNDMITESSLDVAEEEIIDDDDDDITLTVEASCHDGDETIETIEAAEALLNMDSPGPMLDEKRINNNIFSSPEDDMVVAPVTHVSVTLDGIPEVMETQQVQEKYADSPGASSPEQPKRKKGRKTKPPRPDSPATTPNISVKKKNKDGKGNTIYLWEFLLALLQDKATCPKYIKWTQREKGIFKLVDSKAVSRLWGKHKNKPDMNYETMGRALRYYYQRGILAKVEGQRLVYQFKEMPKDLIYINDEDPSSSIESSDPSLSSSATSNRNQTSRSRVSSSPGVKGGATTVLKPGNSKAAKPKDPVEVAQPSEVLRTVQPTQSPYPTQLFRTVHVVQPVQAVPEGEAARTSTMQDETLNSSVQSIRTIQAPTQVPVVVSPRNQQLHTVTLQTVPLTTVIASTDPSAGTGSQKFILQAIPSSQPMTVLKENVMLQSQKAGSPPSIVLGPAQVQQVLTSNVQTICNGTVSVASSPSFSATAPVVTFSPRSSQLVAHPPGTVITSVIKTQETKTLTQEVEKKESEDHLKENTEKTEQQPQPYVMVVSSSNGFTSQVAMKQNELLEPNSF
Sequence of SPIB (Q01892 whole entry): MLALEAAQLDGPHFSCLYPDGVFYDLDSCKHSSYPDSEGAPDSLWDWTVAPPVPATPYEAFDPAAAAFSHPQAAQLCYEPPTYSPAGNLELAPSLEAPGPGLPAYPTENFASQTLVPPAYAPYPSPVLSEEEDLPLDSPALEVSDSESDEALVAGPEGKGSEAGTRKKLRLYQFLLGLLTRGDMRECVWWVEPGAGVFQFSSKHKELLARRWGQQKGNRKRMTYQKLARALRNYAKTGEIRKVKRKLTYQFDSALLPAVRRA

For TGGCCA, the binding signal with FLI1 is 1.1 fold enrichment (6-mer frequency, TF over GST control); with ELK1 it was 1.09 fold enrichment (6-mer frequency, TF over GST control); with GABPA, 1.16 fold enrichment (6-mer frequency, TF over GST control); in the assay with ERG, 1.05 fold enrichment (6-mer frequency, TF over GST control); with ELF1, 1.14 fold enrichment (6-mer frequency, TF over GST control); with EHF, 1.05 fold enrichment (6-mer frequency, TF over GST control). For the same sequence, the binding signal in the assay with SPIB was 1.13 fold enrichment (6-mer frequency, TF over GST control); in the assay with ELK3, 1.1 fold enrichment (6-mer frequency, TF over GST control); with ELF4, 1.13 fold enrichment (6-mer frequency, TF over GST control); with ELK4, 1.08 fold enrichment (6-mer frequency, TF over GST control); in the assay with ETV2, 1.02 fold enrichment (6-mer frequency, TF over GST control); with ELF3, 1.04 fold enrichment (6-mer frequency, TF over GST control). Besides, the binding signal was 1.06 fold enrichment (6-mer frequency, TF over GST control) with ERF; 1.04 fold enrichment (6-mer frequency, TF over GST control) in the assay with ETV3L; 1.09 fold enrichment (6-mer frequency, TF over GST control) in the assay with ETV7; 1 fold enrichment (6-mer frequency, TF over GST control) with ETV3; 1.09 fold enrichment (6-mer frequency, TF over GST control) with ETV6.
